Bioassay records (PubChem)
Sampled rows, rich in hits. Any-hit rate of the full collection: about 4%.
ERAP1 HTS inh: human ERAP1 aminopeptidase inhibitors, primary screen, biochemical, single point, plate reader; Endoplasmic reticulum aminopeptidase 1 (Homo sapiens), Q9NZ08; recombinant ERAP1, Leu-AMC fluorescence, 60 min; inhibition, % at 10.7 µM; 0.15% of 340,000 active; AID 652197, 2013;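 active = mean replicate inhibition of at least 30%, or all replicates individually reaching that 30% level; inactive = mean below 30% and not every replicate reaching it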;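 also: 0% = neutral control wells and 100% = L-leucinethiol positive control wells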
DENV2 CPE: inhibitors of DENV2 cytopathic effect, primary screen, cell-based, plate reader, single concentration. DENV2-infected cells, cytopathic effect rescue. CPE inhibition, % at 9.99 µM. 1.7% of 350,000 active. AID 651640, 2012; in the data active = CPE inhibition above about 20%, passing the limit was not always enough; inconclusive = no clear call, values can overlap the other calls; tested in BHK-21 cells;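 also: 0% = median of neutral control wells and 100% = median of positive control wells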
RAD52 inh: RAD52 DNA annealing inhibitors, primary screen, biochemical, FRET, single point, set 2; DNA repair protein RAD52 homolog (Homo sapiens), P43351; recombinant RAD52 DNA annealing, FRET fluorescence; inhibition, % at 18.7 µM; 0.46% of 360,000 active;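 active = every replicate showing at least 50% inhibition; inconclusive = mean inhibition at least 50% but not in every replicate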
AF4-AF9 inh: inhibitors of AF4 peptide binding to AF9, primary screen, biochemical, AlphaScreen, biotin-AF4 peptide, FLAG-AF9, single point; Protein AF-9 (Homo sapiens), P42568; inhibition, % at 10 µM; 0.47% of 350,000 active; AID 651704, 2012;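 active = every replicate reaching a set inhibition limit, whatever the replicate mean, cut at about 25% in these data; inconclusive = mean inhibition reaches that limit but some replicates miss it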;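 also: 0% = plate neutral control median and 100% = total signal loss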
FGF22 binding: binders of human FGF22 protein, primary screen, FGF22 synaptogenesis inhibitor project, biophysical, thermal shift, single point. recombinant FGF22 thermal shift, SYPRO orange fluorescence; percent of sucrose octasulfate shift, DMSO zero. 1.5% of 340,000 active. Fibroblast growth factor 22 (Homo sapiens), Q9HCT0. activity (Tm shift, normalised), % at 9.99 µM. AID 651658, 2012;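 active = mean Tm shift, scaled 0 neutral to 100 positive control, at about 1.3% or above, every replicate too, limit read from the data; inconclusive = no clear call, values can overlap the other calls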
Target sequence (Q9HCT0 whole entry, looked up): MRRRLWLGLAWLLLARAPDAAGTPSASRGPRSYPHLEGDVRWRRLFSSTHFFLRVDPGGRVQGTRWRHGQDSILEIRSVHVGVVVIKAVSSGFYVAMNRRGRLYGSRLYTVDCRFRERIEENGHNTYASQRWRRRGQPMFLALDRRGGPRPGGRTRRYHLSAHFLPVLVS
The depositor's hits bear a star.

How did COCC(=O)N1CC2(CCN(C(=O)NC(C)C)CC2)c2c(n(C)c3cc(OC)ccc23)[C@@H]1CO do in these assays?
ERAP1 HTS inh: -2; DENV2 CPE: 3; RAD52 inh: -6; AF4-AF9 inh: -1; FGF22 binding: 0

How did O=C(C[C@H]1CC[C@@H](NC(=O)Nc2ccccc2)[C@H](CO)O1)NCc1cccc(F)c1 do in these assays?
ERAP1 HTS inh: 0; DENV2 CPE: 1; RAD52 inh: -1; AF4-AF9 inh: -3; FGF22 binding: 0

What do the screens show for `COc1cccc(CN2CCCC(CNC(=O)c3ccc(F)cc3)C2)c1OC` (centres undefined)?
ERAP1 HTS inh: -3; RAD52 inh: -3; AF4-AF9 inh: -3; FGF22 binding: 43*

What do the screens show for `CC(C)N1C(=O)CCC1C(=O)O` (centres undefined)?
ERAP1 HTS inh: 0; DENV2 CPE: 33*; RAD52 inh: -8; AF4-AF9 inh: 2; FGF22 binding: 0

What do the screens show for `CC(C)(C)C(=O)N1N=C(c2ccc(NS(C)(=O)=O)cc2)CC1c1cccs1` (centres undefined)?
ERAP1 HTS inh: -3; DENV2 CPE: -1; RAD52 inh: -155; AF4-AF9 inh: 3; FGF22 binding: 43*

Results for Cc1cc(C(=O)Nc2cccc3c2O[C@H](CN(C)Cc2ccc(C(=O)O)cc2)[C@@H](C)CN([C@H](C)CO)C3=O)n(C)n1 ?
ERAP1 HTS inh: 0; DENV2 CPE: 17; RAD52 inh: 19; AF4-AF9 inh: -1; FGF22 binding: 0

How did C[C@@H]1CCCCO[C@@H](CN(C)Cc2ccncc2)[C@H](C)CN([C@H](C)CO)C(=O)c2cc(NC(=O)c3ccncc3)ccc2O1 do in these assays?
ERAP1 HTS inh: 0; DENV2 CPE: -1; RAD52 inh: -6; AF4-AF9 inh: -3; FGF22 binding: 0

How did Cc1noc(C)c1S(=O)(=O)Nc1ccc2c(c1)C(=O)N([C@@H](C)CO)C[C@@H](C)[C@H](CN(C)S(=O)(=O)c1cn(C)cn1)OCCCC[C@H](C)O2 do in these assays?
ERAP1 HTS inh: 1; DENV2 CPE: 0; RAD52 inh: 0; AF4-AF9 inh: -3; FGF22 binding: 0

What do the screens show for `COc1ccc(/C=C(\NC(=O)c2ccc([N+](=O)[O-])cc2)C(=O)N2CCOCC2)cc1`?
ERAP1 HTS inh: -2; RAD52 inh: -13; AF4-AF9 inh: 0; FGF22 binding: 43*

What do the screens show for `O=C(Nc1ccc2ccccc2c1)[C@@H]1C[C@H]1[C@@H](NP(=O)(c1ccccc1)c1ccccc1)c1ccccc1`?
DENV2 CPE: 40*; RAD52 inh: -11; AF4-AF9 inh: -1; FGF22 binding: 0

How did O=C(C[C@@H]1CC[C@H]2[C@@H](COC[C@H](O)CN2Cc2cc(F)cc(F)c2)O1)NC1CCC1 do in these assays?
ERAP1 HTS inh: 1; DENV2 CPE: 7; RAD52 inh: 14; AF4-AF9 inh: 1

What do the screens show for `CCOC(=O)C1CCN(C(=O)Cc2ccccc2OC)CC1`?
ERAP1 HTS inh: -2; DENV2 CPE: -4; RAD52 inh: -15; AF4-AF9 inh: -2; FGF22 binding: 56*

How did C=CC[n+]1c(-c2ccc(Cl)cc2Cl)csc1Nc1ccc(NC(C)=O)cc1 do in these assays?
ERAP1 HTS inh: 1; DENV2 CPE: inconclusive; RAD52 inh: -16; AF4-AF9 inh: 44*; FGF22 binding: 43

Results for COc1ccc(S(=O)(=O)Nc2ccc3c(c2)C(=O)N([C@H](C)CO)C[C@@H](C)[C@H](CN(C)C(=O)Nc2ccc(C(F)(F)F)cc2)OCCCC[C@H](C)O3)cc1 ?
ERAP1 HTS inh: -3; DENV2 CPE: 10; RAD52 inh: -36; AF4-AF9 inh: 4; FGF22 binding: 1

What do the screens show for `C[C@H](CO)N1C[C@H](C)[C@@H](CN(C)C(=O)Nc2cc(F)ccc2F)Oc2cc(-c3cccc(C#N)c3)ccc2S1(=O)=O`?
ERAP1 HTS inh: 0; DENV2 CPE: 6; RAD52 inh: -10; AF4-AF9 inh: 2; FGF22 binding: 0

How did Cc1nnc(N/N=C/c2cc(C)n(-c3ccc(F)cc3)c2C)n1N do in these assays?
ERAP1 HTS inh: -5; RAD52 inh: 19; AF4-AF9 inh: 54*; FGF22 binding: -1

What do the screens show for `O=C(C[C@H]1CC[C@@H]2[C@H](COC[C@@H](O)CN2S(=O)(=O)c2ccccc2)O1)NCc1ccc2c(c1)OCO2`?
ERAP1 HTS inh: 1; DENV2 CPE: -1; RAD52 inh: 16; AF4-AF9 inh: 10; FGF22 binding: 0
